# Data from PubChem BioAssay (NCATS).
# Active and inactive are the calls of the source. The call rests on the fitted dose curve.
# Settings: Ebola virus entry cell assay, ratio channel
Structure (SMILES),outcome,AC50
CCOC(=O)Nc1ccc2c(c1)N(C(=O)CCN1CCOCC1)c1ccccc1S2,inactive,
Nc1cc(-c2ccncc2)c[nH]c1=O,inactive,
Cc1nccn1CC1CCc2c(c3ccccc3n2C)C1=O (stereo not drawn),inactive,
CCC(=O)O[C@H]1[C@H](O[C@@H]2[C@@H](C)[C@H](O[C@H]3C[C@@](C)(OC)[C@@H](O)[C@H](C)O3)[C@@H](C)C(=O)O[C@H](CC)[C@@](C)(O)[C@H](O)[C@@H](C)C(=O)[C@H](C)C[C@@]2(C)O)O[C@H](C)C[C@@H]1N(C)C,inactive,
CC(C)NCC(O)c1ccc(O)c(O)c1 (stereo not drawn),inactive,
CCc1nc(N)nc(N)c1-c1ccc(Cl)cc1,inactive,
CCCN(CCc1cccs1)[C@H]1CCc2c(O)cccc2C1,,15.8 µM (active)
CC(C)(C)NC(=O)[C@@H]1CN(Cc2cccnc2)CCN1C[C@@H](O)C[C@@H](Cc1ccccc1)C(=O)N[C@H]1c2ccccc2C[C@H]1O,inactive,
COc1cc(NC(C)CCCN)c2ncccc2c1 (stereo not drawn),inactive,
COC(=O)C1=C(C)NC(C)=C(C(=O)OCCN(C)Cc2ccccc2)C1c1cccc([N+](=O)[O-])c1 (stereo not drawn),,28.2 µM (active)
Nc1ccc(O)c(C(=O)O)c1,inactive,
C[C@H]1[C@H](NC(=O)/C(=N/OC(C)(C)C(=O)O)c2csc(N)n2)C(=O)N1S(=O)(=O)O (stereo in doubt),inactive,
CN(C/C=C/C#CC(C)(C)C)Cc1cccc2ccccc12,inactive,
NC1[C@H]2CN(c3nc4c(cc3F)c(=O)c(C(=O)O)cn4-c3ccc(F)cc3F)C[C@@H]12 (stereo partly drawn),inactive,
Cn1cnc([N+](=O)[O-])c1Sc1ncnc2nc[nH]c12,inactive,
Cc1onc(-c2ccccc2Cl)c1C(=O)N[C@@H]1C(=O)N2[C@@H]1SC(C)(C)[C@@H]2C(=O)O,inactive,
O=C(c1ccc(OCCN2CCCCC2)cc1)c1c(-c2ccc(O)cc2)sc2cc(O)ccc12,,5.01 µM (active)
Cc1[nH]c(=O)c(C#N)cc1-c1ccncc1,inactive,
CN1C[C@H]2c3ccccc3Oc3ccc(Cl)cc3[C@@H]2C1,,17.8 µM (active)

Structure (SMILES),outcome,AC50
C=C[C@H]1CN2CC[C@H]1C[C@@H]2[C@@H](O)c1ccnc2ccc(OC)cc12,inactive,
CC(C)(C)NC(=O)[C@H]1CC[C@H]2[C@@H]3CC[C@H]4NC(=O)C=C[C@]4(C)[C@H]3CC[C@]12C,inactive,
CC(=O)Oc1cc2c(s1)CCN(C(C(=O)C1CC1)c1ccccc1F)C2 (stereo not drawn),inactive,
CN1CCC[C@@H]1CCO[C@](C)(c1ccccc1)c1ccc(Cl)cc1,,3.16 µM (active)
CC1(C)S[C@@H]2[C@H](NC(=O)[C@H](N)c3ccccc3)C(=O)N2[C@H]1C(=O)O,inactive,
CC[C@@H](CO)NCCN[C@@H](CC)CO,inactive,
CC1=NS(=O)(=O)c2cc(Cl)ccc2N1,inactive,
CCOC(=O)[C@H](CCc1ccccc1)N[C@@H](C)C(=O)N1Cc2ccccc2C[C@H]1C(=O)O,inactive,
OCCN1CCN(CCCN2c3ccccc3Sc3ccc(Cl)cc32)CC1,,5.62 µM (active)
CC(=O)N[C@@H](CS)C(=O)O,inactive,
CCCCN1C[C@H](O)[C@@H](O)[C@H](O)[C@H]1CO,inactive,
COc1ccccc1Oc1c(NS(=O)(=O)c2ccc(C(C)(C)C)cc2)nc(-c2ncccn2)nc1OCCO,inactive,
CC(C)C1CCC(C(=O)N[C@H](Cc2ccccc2)C(=O)O)CC1 (stereo partly drawn),inactive,
CC(N)C12CC3CC(CC(C3)C1)C2 (stereo not drawn),inactive,
NS(=O)(=O)c1cc2c(cc1Cl)NC=NS2(=O)=O,inactive,
COC(=O)[C@@H]1CC2=CC(=O)CC[C@]2(C)[C@@]23O[C@@H]2C[C@@]2(C)[C@@H](CC[C@@]24CCC(=O)O4)[C@H]13,inactive,
Cc1ccc(-n2[nH]c(C)c(N=Nc3cccc(-c4cccc(C(=O)O)c4)c3O)c2=O)cc1C,inactive,
CCCc1cc(=O)[nH]c(=S)[nH]1,inactive,
C=C(c1ccc(C(=O)O)cc1)c1cc2c(cc1C)C(C)(C)CCC2(C)C,inactive,
